Vaccinia Venus: qHTS for Stage-Specific Inhibitors of Vaccinia Orthopoxvirus: Venus Reporter Primary qHTS; 330,000 compounds, 0.46% hits; Vaccinia virus Venus reporter expression, fluorescence; Potency, µM (top dose mostly 36.5 µM), hits mostly inhibitors; calls by dose curve; tested in A549 cells; note: nearly all actives have a fitted effect of over 30% in size
Pf growth 48h: Primary qHTS for delayed death inhibitors of the malarial parasite plastid, 48 hour incubation; P. falciparum luciferase growth in erythrocytes, 48 h; Potency, µM (doses to about 28.7 µM), usual class: inhibitors; AID 504832, 2011; 310,000 compounds, 5.9% hits
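Luminescence readout; reporter = integrated firefly luciferase in P. falciparum. RBC culture at 2% hematocrit, 0.1% parasitemia final, 37 C/5% CO2; decreased signal taken as growth inhibition.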
VACV mCherry inh: qHTS for Stage-Specific Inhibitors of Vaccinia Orthopoxvirus: mCherry Reporter Primary qHTS | Potency, µM (titrated, usually from 36.5 µM), usual class: inhibitors | AID 720579, 2013 | 310,000 compounds, 0.63% hits | Vaccinia virus mCherry reporter infection, fluorescence; calls by dose curve; tested in A549 cells; note: nearly all actives have a fitted effect of over 35% in size
HCV inhibitor: qHTS Assay for Inhibitors of Hepatitis C Virus (HCV). Potency, µM (highest dose often 41.8 µM), actives largely listed as inhibitors. 340,000 compounds, 3.4% hits. Huh7.5.1 HCVcc-Cre infection, luciferase reporter, 44 h
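Cells seeded at 1,000/well and cultured 4 h, then compounds added followed by HCVcc-Cre virus (~0.5 moi). After 44 h further culture, luciferase substrate was added, plates held 15 min at room temperature, and luminescence read for 15 sec.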
NS1 inh: qHTS Assay for Inhibitors of Influenza NS1 Protein Function; Potency, µM (highest dose often 46.1 µM); 270,000 compounds, 0.4% hits; calls by dose curve; note: actives are rising curves; nearly all actives have a fitted effect of over 50% in size
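Growth recovery, yeast-based: influenza A NS1 expressed in S. cerevisiae causes slow growth, and suppressors are detected by OD600. The parent strain without NS1 is used as positive control.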
Pf growth 96h: Primary qHTS for delayed death inhibitors of the malarial parasite plastid, 96 hour incubation. P. falciparum luciferase reporter growth, 96 h. AID 504834, 2011. 320,000 compounds, 6.9% hits. Potency, µM (highest dose often 28.7 µM), most hits filed as inhibitors
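Infected RBCs, 2% Hct / 0.05% parasitemia final; luciferase-reporter P. falciparum; cpd 96 h, 37 C, 5% CO2; luciferase detection reagent; luminescence.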
Each line names hits and unclear results; the compound was inactive in the other large screens. Rows were chosen to be rich in hits. Some 11% of all compounds tested hit in one or more screens of this group. Unless noted, calls come from the whole dose curve; as a rule, active = well fitted inhibition curve with a large enough effect; inconclusive = small, poorly fitted or top-dose-only effect, or another doubt; inactive = no such curve, though single readings can be large or run the other way.

O=C1CC(N2CCCc3ccccc32)C(=O)N1c1ccccc1 (configuration not stated)	Pf growth 96h 12µM (no result: Vaccinia Venus, VACV mCherry inh)
Clc1ccc(Nc2ncnc3ccc(Br)cc23)cc1	Vaccinia Venus inconclusive, Pf growth 48h 7.4µM, VACV mCherry inh inconclusive, HCV inhibitor inconclusive, Pf growth 96h 4.1µM
COc1cc(OC)c2c(=O)cc(-c3ccccc3)oc2c1	HCV inhibitor inconclusive
COc1ccc(C#Cc2c(C=O)n(C)c3ccccc23)cc1	Vaccinia Venus inconclusive, Pf growth 48h inconclusive, VACV mCherry inh inconclusive, HCV inhibitor 10µM, Pf growth 96h inconclusive (no result: NS1 inh)
Cc1cc(N)n(-c2ncnc3scc(-c4ccc(Cl)cc4)c23)n1	Pf growth 48h inconclusive, Pf growth 96h inconclusive (no result: Vaccinia Venus, VACV mCherry inh)
COc1ccccc1NC(=O)C(=O)NCC(c1ccco1)N1CCc2ccccc21 (configuration not stated)	Pf growth 48h 12µM, HCV inhibitor inconclusive, Pf growth 96h inconclusive (no result: NS1 inh)
CC(C)(C)NC(=O)C(Cc1ccccc1)N1C(=O)c2ccccc2C1=O (configuration not stated)	none (no result: Vaccinia Venus, VACV mCherry inh)
C[C@@]12C(=O)Nc3cc(Cl)ccc3C(=O)N1[C@H]1c3cc(Cl)ccc3OC[C@@H]1[C@@H]2c1ccccc1	HCV inhibitor inconclusive (no result: Pf growth 48h, NS1 inh, Pf growth 96h)
O=C(CSc1nnc(CNc2cccc(Cl)c2)o1)OC1CCCCC1	none (no result: Vaccinia Venus, VACV mCherry inh)
OCCN1CCN(CCCN2c3ccccc3CCc3ccccc32)CC1	VACV mCherry inh inconclusive (no result: Pf growth 48h, HCV inhibitor, NS1 inh, Pf growth 96h)
CCN(CCn1cccn1)Cc1cn[nH]c1-c1ccc(-c2ccccc2)cc1	Pf growth 48h 2.9µM (no result: Vaccinia Venus, VACV mCherry inh)
Clc1ccc(CNC2CCN(Cc3ccccc3)CC2)cc1	Pf growth 48h 4.15µM, HCV inhibitor 8.91µM, Pf growth 96h inconclusive
CC(=O)c1cccc(N=Cc2c(O)ccc3ccccc23)c1	VACV mCherry inh inconclusive
COc1ccc(OC)c(N(C(=O)c2snc(C(N)=O)c2N)C(C(=O)NCC2CCCO2)c2ccc3ncccc3c2)c1 (configuration not stated)	Pf growth 48h inconclusive
CC(CN1c2ccccc2Sc2ccccc21)N(C)C (configuration not stated)	Pf growth 48h inconclusive, Pf growth 96h inconclusive
O=C(NC(CSSCC(NC(=O)c1ccccc1)C(=O)O)C(=O)O)c1ccccc1 (configuration not stated)	HCV inhibitor 1.58µM
Cc1ccc(N(C)S(=O)(=O)c2ccc3[nH]cc(C(=O)NCCCN4CCOCC4)c(=O)c3c2)cc1C	Pf growth 48h 2.3µM, Pf growth 96h inconclusive (no result: Vaccinia Venus, VACV mCherry inh)
CCOC(=O)N1CCC(NC(=O)CC2C(=O)NCCN2Cc2ccc(C)cc2)CC1 (configuration not stated)	none
Cc1ccc(Sc2ccc(/C=N/O)cc2[N+](=O)[O-])cc1	Vaccinia Venus inconclusive, Pf growth 48h inconclusive, VACV mCherry inh inconclusive, HCV inhibitor 11µM
CCCCCC1CC(CC(=O)Nc2nncs2)C(=O)O1 (configuration not stated)	Pf growth 96h 7.4µM
Cc1cccc(-c2nc(CSCC(=O)N3CCN(c4ccccn4)CC3)c(C)o2)c1	HCV inhibitor 11µM (no result: Vaccinia Venus, VACV mCherry inh)
OC1CC2CCC(C1)N2CCCN1c2ccccc2Sc2ccc(Cl)cc21 (configuration not stated)	Vaccinia Venus 11µM, VACV mCherry inh inconclusive, HCV inhibitor inconclusive (no result: Pf growth 48h, NS1 inh, Pf growth 96h)
CCOc1ccc2nc(NC(=O)C3CCCN(S(=O)(=O)c4c(C)noc4C)C3)sc2c1 (configuration not stated)	Vaccinia Venus inconclusive, Pf growth 48h inconclusive, VACV mCherry inh inconclusive, HCV inhibitor 11.2µM, Pf growth 96h 13.1µM
CCOP(=O)(Nc1ccc2c(c1)C(=NNC(N)=S)c1ccccc1-2)OCC	Vaccinia Venus inconclusive, VACV mCherry inh 11µM, HCV inhibitor 11µM (no result: Pf growth 48h, NS1 inh, Pf growth 96h)
COc1ccc(NC(=O)CN(C)C(=O)c2cc3c(s2)CCC(C)C3)cc1 (configuration not stated)	none
CCOC(=O)c1ccc(NC(=O)c2nc[nH]c2C(=O)N[C@@H](CC(C)C)C(=O)OC(C)(C)C)cc1	Pf growth 48h 7.4µM, Pf growth 96h 9.3µM
O=S(=O)(c1ccc(Br)cc1)N1CCCC1c1nc2ccccc2s1 (configuration not stated)	Pf growth 48h 10µM, HCV inhibitor inconclusive, Pf growth 96h inconclusive
Cn1c(=O)[nH]c(=O)c2c1nc(N1CCN(c3cccc(Cl)c3)CC1)n2CCCc1ccccc1	none (no result: Vaccinia Venus, VACV mCherry inh)
O=C(CN1CCCCC1)N1c2ccccc2CCc2ccccc21	Pf growth 96h inconclusive (no result: Pf growth 48h, VACV mCherry inh)
CCc1cccc(NS(=O)(=O)c2c(C)n[nH]c2C)c1	Pf growth 48h inconclusive, Pf growth 96h 13µM
O=C(Nc1nc2ccccc2[nH]1)c1cccc(S(=O)(=O)N2CCOCC2)c1	none
CCc1cc2ccc(OC)cc2nc1SCC(=O)N1CCN(C(=O)c2ccco2)CC1	Pf growth 48h inconclusive, HCV inhibitor inconclusive, Pf growth 96h inconclusive
CCC1=NN(C(=O)c2ccc(Cl)cc2)C(O)(c2ccc(C)cc2)C1 (configuration not stated)	VACV mCherry inh inconclusive, HCV inhibitor inconclusive
Fc1ccc(NC(=S)Nc2ccc(Cl)cc2Cl)cc1	HCV inhibitor inconclusive
COC(=O)CC1Oc2ccc(F)cc2-n2cc(-c3ccc(C)cc3)nc21 (configuration not stated)	none (no result: Pf growth 48h, HCV inhibitor, NS1 inh, Pf growth 96h)
OCCN1CCN(CCCN2c3ccccc3C=Cc3ccccc32)CC1	Pf growth 48h 6.7µM, Pf growth 96h 6µM (no result: Vaccinia Venus, VACV mCherry inh, HCV inhibitor)
CCCC(C(=O)NCc1ccco1)N(C(=O)CNS(=O)(=O)c1ccccc1)c1ccccc1OC (configuration not stated)	Pf growth 48h 10.4µM, Pf growth 96h inconclusive (no result: VACV mCherry inh)
Cn1cccc1Cc1nnc(SCC(=O)N2CCc3ccccc32)n1-c1ccc(F)cc1	none
COc1ccccc1CCN1C(=S)NC(C)(C)CC1(C)O (configuration not stated)	Vaccinia Venus inconclusive, Pf growth 48h inconclusive, HCV inhibitor inconclusive, Pf growth 96h 9.3µM (no result: VACV mCherry inh)
Cn1c(C=O)c(C#Cc2ccccc2)c2ccccc21	Vaccinia Venus inconclusive, Pf growth 48h 12µM, VACV mCherry inh inconclusive, HCV inhibitor 7.9µM, Pf growth 96h inconclusive (no result: NS1 inh)
CC1(C)Cc2c(cnn2-c2ccccc2)C(NC(=O)c2ccoc2)C1 (configuration not stated)	Pf growth 48h 10µM, Pf growth 96h inconclusive
CC(C)N=C(N)N=C(N)Nc1ccc(Cl)cc1	Pf growth 48h 1.2µM, Pf growth 96h 0.33µM (no result: NS1 inh)
COc1cc2c(c3oc(-c4ccccc4)cc(=O)c13)C=CC(C)(C)O2	Pf growth 48h inconclusive, HCV inhibitor 1µM, Pf growth 96h inconclusive
Cc1ccc(C(=O)CSc2nnc(C)s2)cc1	Pf growth 96h inconclusive
CCOc1ccc(NC(=O)c2oc3ccccc3c2NC(=O)C(C)Oc2ccccc2)cc1 (configuration not stated)	none (no result: Pf growth 48h, HCV inhibitor, NS1 inh, Pf growth 96h)
